Source: PubChem BioAssay (NCATS)
Records with an inconclusive call do not appear. A number with no mark means an inactive call. Active and inactive are the calls of the source. Calls come from the whole dose curve; as a rule, active = well fitted curve in the direction sought with a large enough effect; inconclusive = small, poorly fitted or top-dose-only effect, or another doubt; inactive = no such curve, though single readings can be large or run the other way.

experiment: qHTS Assay for Identifying Gametocytocidal Compounds (AID 743244);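 for max response: actives lower the fluorescent signal which means gametocytes are killed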; settings: P. falciparum 3D7 stage III-V gametocytes, alamarBlue, 72 h; max response: active compounds read low
Method in brief: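 Viability read-out was resazurin reduction (alamarBlue, 24 h) measured at Ex 525/Em 598 nm. Beforehand, late-stage (III-V) 3D7 P. falciparum gametocytes at 20,000 cells/well were incubated with compound 72 h at 37C under 5% CO2.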
% is set by controls: 0 for no effect and ±100 for the full control effect; potency is the fitted concentration of half-maximal effect.

Q: With `O=C1NC2CCCCN2C12CCN(CCCN1c3ccccc3CCc3ccc(Cl)cc31)CC2` (stereo not drawn) as the compound, how does the Potency read?
A: 22.4 µM (active)

Q: Which max response does the source give for `CCOC(=O)NC(O)C(Cl)(Cl)Cl` (stereo not drawn) here?
A: 9.34%

Q: For `CC(C)=CCN1CC[C@@]2(C)c3cc(O)ccc3C[C@@H]1[C@@H]2C`, which max response is on record?
A: -13.8%
